# PubChem BioAssay (NCATS)
# “And” between values parts separate entries of the source, which are not always exact repeats. Identical values can stand only once. A number with no mark means an inactive call. Results filed as inconclusive are left out. The source made the active and inactive calls. Unless noted, the call rests on the fitted dose curve; in most records, active means well fitted curve in either direction with a large enough effect (not every such curve was filed as active); inconclusive means small, poorly fitted or top-dose-only effect, or another doubt; inactive means flat fitted curve, though single readings scatter.
# Legend:
# [1] = AP1 Signaling Pathway (AID 357); settings: ME-180 (cervical carcinoma) AP-1-bla reporter, EGF-induced, beta-lactamase ratio, 5 h; series mostly up to 17.2 µM;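 further: ME-180 reporter cells stimulated with EGF at its EC50 level; on the % scale 0 is the no-effect control and ±100 the full control effect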
# Summary of the method: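 Cells are seeded overnight, exposed to compound titrations and an EC50 level of EGF for 5 hours at 37 °C, then loaded with CCF4 dye for 2.5 hours. Beta-lactamase activity under the AP-1 element is read as a blue/green ratio.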
# [2] = Cell Viability - BJ (AID 421; calls by dose curve;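 further: potency means the concentration at half of the fitted maximal effect; cells exposed to compound for 40 hours at 37 °C before readout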); settings: BJ fibroblast viability, qHTS
# Summary of the method: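 Quantitative HTS: ATP depletion in BJ cells after 40 hr compound exposure in complete culture medium, detected with CellTiter-Glo; AC50 from standard Hill fits.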
# [3] = Cell Viability - Jurkat (AID 426;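 active means dose-dependent loss of cell ATP signal giving a full or clear fitted curve, ranked by lower potency value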;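 further: potency means the concentration at half of the fitted maximal effect; cells exposed to compound for 40 hours at 37 °C before ATP read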); settings: qHTS
# Summary of the method: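 qHTS, 1536-well; Jurkat E6-1, 5000 cells/well, complete medium; cpd 40 hr, 37 °C; CellTiter-Glo 20 min RT; luminescence. AC50 by Hill fit.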
# [4] = Cell Viability - Hek293 (AID 427;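 active means compounds whose dose-response curve shows a full or clear partial loss of cell viability, called from curve shape rather than a numeric limit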;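 further: potency means the concentration at half of the fitted maximal effect; cells exposed to compound for 40 hours at 37 °C before reading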); settings: qHTS
# Summary of the method: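 AC50 values derive from Hill-modelled concentration-response of ATP-based luminescence, normalized between DMSO-only and 100 uM tamoxifen controls. Cells were exposed in complete culture medium for 40 hr at 37 °C before detection.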
# [5] = Cell Viability - HepG2 (AID 433; calls by dose curve;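 further: potency means the concentration at half of the fitted maximal effect; potency for ATP loss meaning cytotoxicity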); settings: qHTS
# Text: NIH Chemical Genomics Center [NCGC]
# NIH Molecular Libraries Screening Centers Network [MLSCN]
# National Institutes of Environmental Health Sciences [NIEHS]
# National Toxicology Program [NTP]
# We have developed a 1536-well cell-based assay for quantitative high throughput screening (qHTS) against a number of cell lines to determine in vitro cytotoxicity of small molecules. This particular assay uses the HepG2 cell line which is derived from hepatocellular carcinoma.
# NCGC Assay Protocol Summary:
# The CellTiter-Glo luminescent cell viability assay (Promega) is a homogeneous method to measure the number of viable cells in culture. The end point readout of this assay is based on quantitation of intracellular ATP, an indicator of metabolic activity, using the luciferase reaction. Luciferase catalyzes the oxidation of beetle Luciferin to oxyluciferin and light in the presence of ATP. The luminescent signal is proportional to amount of ATP present.
# Using the CellTiter-Glo luminescent cell viability assay, the amount of cellular ATP was measured in the HepG2 cell line with complete culture medium following compound treatment for 40 hours. The assay was performed in opaque white Kalypsys 1536-well plates. In the screen, tamoxifen and doxorubicin were used as positive controls. Library compounds were measured for their ability to cause acute toxicity in the cell line, as reflected by a decrease in intracellular ATP levels, in a concentration-dependent manner. Data were normalized to the controls for basal activity (DMSO only) and 100% inhibition (100 uM tamoxifen). AC50 values were determined from concentration-response data modeled with the standard Hill equation.
# qHTS protocol fo CellTiter Glo HepG2 cellular assay
# [Step] [Parameter] [Value] [Description]
# 1. Reagent; 5 uL; 1500 HepG2 cells/well
# 2. Time; 5 hr; 37 °C incubation
# 4. Controls; 23 nL; Tamoxifen 0.34 uM to 100 uM & Doxorubicin 0.02 nM to 100 uM
# 5. Time; 40 hr; 37 °C incubation
# 6. Reagent; 5 uL; CellTiter Glo reagent
# 7. Time; 20 min; Room Temperature
# 8. Detection; Luminescence; Viewlux plate reader
# Keywords: cell viability, cytotoxicity, HepG2 cell line, luminescence, NTPHTS, NTPHTS_NCGC, NIEHS, EPA, DSSTox, MLSMR, MLSCN, NIH Roadmap, qHTS, NCGC
# [6] = Cell Viability - MRC5 (AID 434; calls by dose curve;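 further: potency means the concentration at half of the fitted maximal effect; cells exposed to compound for 40 hours at 37 °C; potency reflects cytotoxicity seen as loss of intracellular ATP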); settings: MRC5 lung fibroblast viability, qHTS
# Summary of the method: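 qHTS cytotoxicity in human lung fibroblast MRC5 cells; 40 hr treatment, 37 °C; cellular ATP by luciferase luminescence; DMSO = 0%, 100 uM tamoxifen = 100% inhibition; Hill-fit AC50.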
# [7] = Cell Viability - SK-N-SH (AID 435; calls by dose curve;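 further: potency means the concentration at half of the fitted maximal effect; compound exposure lasted 40 h at 37 °C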); settings: SK-N-SH neuroblastoma cell viability qHTS
# Summary of the method: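 SK-N-SH neuroblastoma cells (1500/well) treated 40 h at 37 °C in complete medium; viability read as cellular ATP by CellTiter-Glo luminescence. Normalized to DMSO and 100 uM tamoxifen; AC50 from Hill fits of qHTS concentration-response.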
# [8] = NFAT Signaling Pathway (AID 444); settings: Jurkat NFAT-bla M1, carbachol, beta-lactamase ratio, 5 h;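 further: carbachol stimulus at about its EC50 of 1 µM final; on the % scale 0 is the no-effect control and ±100 the full control effect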
# Summary of the method: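 Read-out: CCF4 FRET ratio (460 nm/530 nm) after 1 h RT dye loading, used for %activity and AC50 from titration series. Cells: Jurkat NFAT-β-lactamase/M1 line, treated with compound plus 1 uM carbachol for 5 h, 37 °C.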
# [9] = molecular target: Cytochrome P450 1A2 (Homo sapiens) (UniProt P05177); assay: p450-cyp1a2 (AID 410; calls by dose curve; further: potency means the concentration at half of the fitted maximal effect;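 on activity change, negative = inhibition: -100% = full effect of reference inhibitor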); settings: recombinant CYP1A2, luciferin-ME demethylation, luminescence; series mostly up to 57 µM
# Summary of the method: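 Luminescent readout of luciferin formed from Luciferin-ME by human CYP1A2; data normalized against complete inhibition by 57 uM furafylline. Enzyme 20nM, substrate 100uM at Km, 100mM KPO4 buffer, 60 min reaction at room temperature.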
# [10] = molecular target: Lysosomal acid glucosylceramidase (Homo sapiens) (UniProt P04062); assay: Glucocerebrosidase-p2 (AID 348; in the data active means potency below about 10 µM; further: potency means the concentration at half of the fitted maximal effect); settings: purified GBA, blue fluorogenic substrate, 40 min
# Summary of the method: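 Compounds titrated from 0.6 nM upwards against 0.2 nM enzyme in pH 5.9 citric acid/KH2PO4, taurocholate, tween-20; blue fluorogenic substrate 80 uM, 40 min room temperature, stopped and read Ex 365/Em 440 for AC50.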
# Cytochrome P450 1A2 (Homo sapiens), sequence (P05177 whole entry, looked up): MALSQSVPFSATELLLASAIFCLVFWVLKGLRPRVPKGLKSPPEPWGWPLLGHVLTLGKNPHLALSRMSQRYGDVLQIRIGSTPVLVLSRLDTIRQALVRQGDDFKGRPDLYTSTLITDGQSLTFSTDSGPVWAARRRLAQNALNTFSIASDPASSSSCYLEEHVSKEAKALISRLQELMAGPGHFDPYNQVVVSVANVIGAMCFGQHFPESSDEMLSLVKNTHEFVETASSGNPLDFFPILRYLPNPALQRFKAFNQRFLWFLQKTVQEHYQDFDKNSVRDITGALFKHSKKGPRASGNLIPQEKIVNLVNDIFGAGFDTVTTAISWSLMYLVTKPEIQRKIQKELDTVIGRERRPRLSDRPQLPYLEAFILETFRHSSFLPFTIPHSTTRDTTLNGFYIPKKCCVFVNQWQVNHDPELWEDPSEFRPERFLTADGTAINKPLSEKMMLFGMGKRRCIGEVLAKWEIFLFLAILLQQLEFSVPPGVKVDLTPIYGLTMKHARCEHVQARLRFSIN
# Lysosomal acid glucosylceramidase (Homo sapiens), sequence (P04062 whole entry, looked up): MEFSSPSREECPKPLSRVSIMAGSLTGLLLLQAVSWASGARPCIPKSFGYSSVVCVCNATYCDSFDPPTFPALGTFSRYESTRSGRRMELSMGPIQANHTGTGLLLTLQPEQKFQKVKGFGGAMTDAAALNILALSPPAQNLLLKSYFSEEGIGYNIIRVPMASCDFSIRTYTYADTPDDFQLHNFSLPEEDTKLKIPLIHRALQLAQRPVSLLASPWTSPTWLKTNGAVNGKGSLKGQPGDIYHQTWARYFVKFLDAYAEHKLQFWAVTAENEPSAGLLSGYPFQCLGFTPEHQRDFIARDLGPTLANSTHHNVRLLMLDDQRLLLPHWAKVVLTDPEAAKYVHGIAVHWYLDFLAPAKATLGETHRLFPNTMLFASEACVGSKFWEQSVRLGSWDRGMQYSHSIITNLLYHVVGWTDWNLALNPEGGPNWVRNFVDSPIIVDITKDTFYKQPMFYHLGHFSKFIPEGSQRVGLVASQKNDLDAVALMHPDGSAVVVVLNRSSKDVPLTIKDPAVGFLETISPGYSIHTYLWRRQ
compound,measurement,setting,value
CNCC(O)c1ccc(O)cc1 (stereo unspecified),outcome,[1],inactive
same,Potency,[2],> 92 µM
same,Potency,[3],> 92 µM
same,Potency,[4],> 92 µM
same,Potency,[5],> 92 µM
same,Potency,[6],> 92 µM
same,Potency,[7],> 92 µM
same,"activity change, negative = inhibition",[8]; at 17.2 µM (top of the series),19.4%
Cc1ccc(S(=O)(=O)N[C@@H](CCCCN)C(=O)CCl)cc1,outcome,[1],inactive
same,Potency,[9],inactive
same,"activity change, negative = inhibition",[8]; at 38 µM (top of the series),-22.6%
Nc1ccncc1,outcome,[1],inactive
same,Potency,[9],inactive
same,"activity change, negative = inhibition",[8]; at 38 µM (top of the series),-3.97%
CN(C)[C@@H]1C(=O)C(C(N)=O)=C(O)[C@@]2(O)C(=O)C3=C(O)c4c(O)cccc4[C@@](C)(O)[C@H]3C[C@@H]12,outcome,[1],inactive
c1ccc(C2CC2)c(OCC2=NCCN2)c1,outcome,[1],inactive
same,Potency,[9],15.8 µM (active) and 25.1 µM (active)
Clc1ccc(COC(Cn2ccnc2)c2ccc(Cl)cc2Cl)cc1 (stereo unspecified),outcome,[1],inactive
same,Potency,[3],81.7 µM (active)
same,Potency,[6],95 µM
NCC(CC(=O)O)c1ccc(Cl)cc1 (stereo unspecified),outcome,[1],inactive
same,"activity change, negative = inhibition",[8]; at 17.2 µM (top of the series),12.1%
CC(CCc1ccccc1)NC(C)C(O)c1ccc(O)cc1 (stereo unspecified),outcome,[1],inactive
O=c1[nH]c2ccccc2n1CCCN1CCC(n2c(=O)[nH]c3cc(Cl)ccc32)CC1,Potency,[10],> 11.4 µM
same,outcome,[1],inactive
same,"activity change, negative = inhibition",[8]; at 7.69 µM (top of the series),-18.5%
same,"activity change, negative = inhibition",[8]; at 17.2 µM (top of the series),-16.6% and -16.4%
same,"activity change, negative = inhibition",[8]; at 38 µM (top of the series),-15.8%
CC[N+]1(C)CCCC(OC(=O)C(O)(c2ccccc2)c2ccccc2)C1 (stereo unspecified),outcome,[1],inactive
same,"activity change, negative = inhibition",[8]; at 17.2 µM (top of the series),-75.8% (active)
Oc1ccccc1-c1ccccc1,Potency,[2],> 92 µM
same,Potency,[4],> 92 µM
same,Potency,[5],> 92 µM
same,Potency,[6],> 92 µM
same,Potency,[7],> 92 µM
NCC(O)c1ccc(O)cc1 (stereo unspecified),Potency,[2],> 92 µM
same,Potency,[3],> 92 µM
same,Potency,[4],> 92 µM
same,Potency,[5],> 92 µM
same,Potency,[6],> 92 µM
same,Potency,[7],> 92 µM
O=C1CC[C@@]2(O)[C@H]3Cc4ccc(O)c5c4[C@@]2(CCN3CC2CC2)[C@H]1O5,outcome,[1],inactive
same,"activity change, negative = inhibition",[8]; at 17.2 µM (top of the series),1.18%
CCn1cc(C(=O)O)c(=O)c2ccc(C)nc21,outcome,[1],inactive
same,"activity change, negative = inhibition",[8]; at 17.2 µM (top of the series),-8.77% and -6.5%
same,"activity change, negative = inhibition",[8]; at 38 µM (top of the series),12.2%
CC(=O)[C@H]1CC[C@H]2[C@@H]3CC[C@H]4C[C@H](O)CC[C@]4(C)[C@H]3C(=O)C[C@]12C,outcome,[1],inactive
same,"activity change, negative = inhibition",[8]; at 17.2 µM (top of the series),-29.1%
CCOP(=S)(OCC)Oc1cc(C)nc(C(C)C)n1,Potency,[2],> 92 µM
same,Potency,[3],> 92 µM
same,Potency,[4],> 92 µM
same,Potency,[5],> 92 µM
same,Potency,[6],> 92 µM
same,Potency,[7],> 92 µM
CCCC(C)(COC(N)=O)COC(=O)NC(C)C (stereo unspecified),Potency,[2],> 92 µM
same,Potency,[3],> 92 µM
same,Potency,[4],> 92 µM
same,Potency,[5],> 92 µM
same,Potency,[6],> 92 µM
same,Potency,[7],> 92 µM
same,"activity change, negative = inhibition",[8]; at 17.2 µM (top of the series),-6.68%
Cc1ncc(CNC(=O)N(CCCl)N=O)c(N)n1,outcome,[1],inactive
same,"activity change, negative = inhibition",[8]; at 38 µM (top of the series),3.51%
O=c1[nH]c2ccccc2n1C1CCN(CCCC(c2ccc(F)cc2)c2ccc(F)cc2)CC1,Potency,[9],20 µM (active) and 31.6 µM (active)
C=C1CC[C@@]2(O)[C@H]3Cc4ccc(O)c5c4[C@@]2(CCN3CC2CC2)[C@H]1O5,outcome,[1],inactive
same,"activity change, negative = inhibition",[8]; at 17.2 µM (top of the series),-9.27%
CN1C[C@H](CNC(=O)OCc2ccccc2)C[C@@H]2c3cccc4c3c(cn4C)C[C@H]21,outcome,[1],inactive
same,"activity change, negative = inhibition",[8]; at 17.2 µM (top of the series),11.1%
OCCOc1ccccc1,Potency,[2],> 92 µM
same,Potency,[3],> 92 µM
same,Potency,[4],> 92 µM
same,Potency,[5],> 92 µM
same,Potency,[6],> 92 µM
same,Potency,[7],> 92 µM
Oc1ccc(Cl)cc1Cc1ccccc1,Potency,[2],> 92 µM
same,Potency,[3],> 92 µM
same,Potency,[4],> 92 µM
same,Potency,[5],> 92 µM
same,Potency,[7],> 92 µM
CC[C@@H](CO)NC(=O)[C@@H]1C=C2c3cccc4c3c(cn4C)C[C@H]2N(C)C1,outcome,[1],inactive
same,"activity change, negative = inhibition",[8]; at 17.2 µM (top of the series),-12.8%
c1ccc2c(c1)Nc1ccccc1S2,Potency,[2],> 92 µM
same,Potency,[3],> 92 µM
same,Potency,[4],> 92 µM
same,Potency,[5],> 92 µM
same,Potency,[6],> 92 µM
same,Potency,[7],> 92 µM
O=P1(NCCCl)OCCCN1CCCl (stereo unspecified),outcome,[1],inactive
same,"activity change, negative = inhibition",[8]; at 17.2 µM (top of the series),-9.45%
N[C@@H](Cc1ccc(N(CCCl)CCCl)cc1)C(=O)O,Potency,[2],> 92 µM
same,Potency,[3],18.3 µM (active)
CCN(CC)C(=O)N[C@@H]1C=C2c3cccc4[nH]cc(c34)C[C@@H]2N(C)C1,outcome,[1],inactive
same,"activity change, negative = inhibition",[8]; at 38 µM (top of the series),-9.69% and -17.6%
COC1(CS(=O)c2ccccc2)CCN(CCc2c[nH]c3ccc(F)cc23)CC1 (stereo unspecified),Potency,[9],inactive
C[C@]12C/C(=C/O)C(=O)C[C@@H]1CC[C@@H]1[C@@H]2CC[C@@]2(C)[C@H]1CC[C@]2(C)O,Potency,[3],54.9 µM (active)
same,Potency,[5],> 92 µM
same,Potency,[6],> 92 µM
NP(N)(=O)NC(=O)c1ccc(F)cc1,Potency,[9],inactive
C#CCN(C)[C@H](C)Cc1ccccc1,Potency,[9],12.6 µM (active)
COc1ccc(Cc2nccc3cc(OC)c(OC)cc23)cc1OC,outcome,[1],inactive
same,"activity change, negative = inhibition",[8]; at 17.2 µM (top of the series),-29.4%
